Sampled rows, rich in hits. Any-hit rate of the full collection: about 9.2%.
FLuc counter: counter-screen for miR-21 project: firefly luciferase inhibitors or activators; P08659; purified FLuc, Km substrates, luminescence inhibition; Potency, µM (series often up to 57.5 µM), most hits filed as inhibitors; actives 6.9% (n = 360,000); also: nearly all actives have a fitted effect of over 55% in size
Target sequence (P08659 whole entry, looked up): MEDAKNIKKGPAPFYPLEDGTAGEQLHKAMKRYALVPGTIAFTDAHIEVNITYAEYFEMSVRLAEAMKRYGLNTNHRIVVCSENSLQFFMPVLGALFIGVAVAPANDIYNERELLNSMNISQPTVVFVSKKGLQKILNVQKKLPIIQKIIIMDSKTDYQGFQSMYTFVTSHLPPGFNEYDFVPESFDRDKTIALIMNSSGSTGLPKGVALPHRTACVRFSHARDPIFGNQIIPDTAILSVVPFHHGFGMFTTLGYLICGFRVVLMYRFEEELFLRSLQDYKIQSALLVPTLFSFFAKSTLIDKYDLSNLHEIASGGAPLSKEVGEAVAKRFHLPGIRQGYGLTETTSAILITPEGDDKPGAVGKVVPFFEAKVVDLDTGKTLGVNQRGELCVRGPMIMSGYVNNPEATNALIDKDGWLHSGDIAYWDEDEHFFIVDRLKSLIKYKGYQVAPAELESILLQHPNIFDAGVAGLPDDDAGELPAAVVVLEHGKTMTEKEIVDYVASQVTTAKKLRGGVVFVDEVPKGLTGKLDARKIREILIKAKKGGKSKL
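Purified P. pyralis luciferase, 10 nM final, with Km-level 10 uM D-luciferin and 10 uM ATP in 50 mM Tris acetate pH 7.5, 10 mM Mg acetate, 0.01% Tween-20, 0.05% BSA; 6-point qHTS titration about 60 µM downward; luminescence read.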
SMN2 splice up: increases expression of the SMN2 splice variant. HEK293 SMN2-luciferase splicing reporter, luminescence, 30-36 h. Potency, µM (doses to about 46.1 µM), most hits filed as activators. actives 2.8% (n = 210,000). AID 1458; also: nearly all actives have a fitted effect of over 55% in size
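HEK293 cells carry an SMN2 […]–luciferase reporter in which exon 7 inclusion puts luciferase in frame. Cells were plated 10-12 h before compound addition, then incubated 30-36 h at 37C. ONE-Glo luminescence was read; sodium butyrate at 4.5 mM final served as control.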
Rab9 prom act: activates the Rab9 promoter; Huh7 Rab9 promoter-luciferase reporter, luminescence, 24 h; Potency, µM (doses to about 9.22 µM), hits mostly activators; actives 2.8% (n = 320,000); also: nearly all actives have a fitted effect of over 60% in size
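Using Huh7 cells stably transfected with Rab9 promoter–luciferase, compounds were incubated 24 h at 37 °C, 5% CO2; luciferase luminescence was read 10 min after reagent addition.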
ELG1 genotox: genotoxicity induction in ELG1-luciferase HEK293T cells | HEK293T ELG1-luciferase reporter, luminescence, 16 h | Potency, µM (top dose mostly 46 µM), usual class: activators | actives 1.3% (n = 330,000); also: nearly all actives have a fitted effect of over 60% in size
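HEK293T cells expressing luciferase-tagged ELG1 were exposed to compound or DMSO vehicle for 16 hr at 37 °C and 5% CO2. Luciferase activity was then measured with ONE-Glo after 30 min at room temperature.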
NPC1 promoter act: activates the NPC1 promoter; Huh7 NPC1 promoter luciferase reporter, 24 h; Potency, µM (series often up to 9.22 µM), usual class: activators; actives 2.4% (n = 320,000); AID 485313; also: nearly all actives have a fitted effect of over 60% in size
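Luminescence read-out of NPC1 promoter-driven luciferase in stably transfected Huh7 cells; compounds delivered in DMSO and left 24 h at 37C, 5% CO2, qHTS titration format.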
ELG1 repair inh: blocks ELG1-dependent DNA repair in HEK293T cells | Potency, µM (highest dose often 46.1 µM), hits mostly inhibitors | HEK293T ELG1-luciferase reporter, luminescence, 16 h; DNA damage induced by 5-fluorouridine | actives 2.3% (n = 330,000); also: nearly all actives have a fitted effect of over 55% in size
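Cells (2,000 per well) received 5-fluorouridine plus test compound or DMSO and were incubated 16 hr at 37 °C, 5% CO2. Luciferase activity was read by luminescence 30 min after ONE-Glo addition; signal suppression marked inhibition of damage-induced ELG1 function.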
Hits are given with their value; – = inactive; ? = inconclusive; · = no result given. Calls follow the shape of the dose curve; as a rule, active = well fitted curve in the direction sought with a large enough effect; inconclusive = small, poorly fitted or top-dose-only effect, or another doubt; inactive = no such curve, though single readings can be large; an effect the other way counts as inactive or inconclusive.

SMILES	FLuc counter	SMN2 splice up	Rab9 prom act	ELG1 genotox	NPC1 promoter act	ELG1 repair inh
COc1ccc(S(=O)(=O)Nc2ccc3c(c2)CCCN3S(=O)(=O)c2ccc(C)cc2)cc1F	–	·	·	·	·	·
CC(/C=C1\SC(=Nc2cccnc2)NC1=O)=C\c1ccccc1	?	·	–	–	–	–
O=C(COC(=O)c1ccco1)Nc1cccc(Br)c1	–	–	–	–	–	–
COc1cc(/C=N/N2C(=O)CSC2=S)ccc1O	?	–	–	–	–	–
C(=C\c1nnc2c3ccccc3ncn12)/c1ccccc1	1.7µM	14µM	3.2µM	?	4.5µM	?
COc1cc(C(=O)Nc2cccc(C)c2C)ccc1OCC(=O)N1CCOCC1	–	·	–	–	–	–
O=C(/C=C/c1c[nH]c2ccccc12)c1ccccc1	5.36µM	10µM	3.55µM	16.4µM	3.16µM	?
Cc1ccc(OCC(=O)Nc2ccc3c(c2)OC(F)(F)O3)c([N+](=O)[O-])n1	–	–	–	–	–	–
O=C(NCc1ccc(F)cc1)c1ccc2c(Cl)c3c(nc2c1)CCCC3	–	–	·	·	·	·
COc1ccc(N2CCN(C(=O)c3sc4nc5n(c(=O)c4c3C)CCC5)CC2)cc1	–	·	·	·	·	·
O=[N+]([O-])c1cccc(-c2cc3ccccc3[nH]2)c1	–	·	–	?	?	?
O=C(CCl)Nc1ccc(N=Nc2ccccc2)cc1	6.01µM	–	–	–	–	?
Cc1ccc(C(=O)Nc2cccc(-c3cn4ccccc4n3)c2)cc1	6.01µM	·	?	–	–	?
CSCc1nc2sc(C(=O)Nc3nc(C)cs3)c(C)c2c(=O)[nH]1	?	11µM	3.2µM	–	?	?
CCOc1ccc(NC(=O)N2CCN(Cc3cc(=O)n4nc(-c5ccc(OC)cc5)sc4n3)CC2)cc1	–	·	·	·	·	·
COc1cc(NS(=O)(=O)c2ccc(NC(=O)CCC(=O)O)cc2)nc(OC)n1	–	·	–	–	–	–
C=CCc1cccc(/C=N/NC(=O)c2ccccc2OC)c1O	13.5µM	–	–	?	–	?
O=C(N1CCOCC1)C1(c2ccccc2)CCCCC1	–	32µM	–	–	–	–
CC(=O)NC(=S)Nc1sc2c(c1C#N)CCCCC2	1.5µM	·	1.4µM	2.1µM	2.5µM	?
COc1ccc(C(=O)NCCn2cc(SCC(=O)Nc3cc(C)on3)c3ccccc32)cc1OC	–	–	–	–	–	?
COc1ccc(C(=O)Nc2ccncc2)cc1[N+](=O)[O-]	–	·	–	–	–	–
COc1cccc(NC(=O)COC(=O)C2C3CC4OC(=O)C2C4C3)c1 (centres undefined)	?	·	–	–	–	–
C=CCn1cnc2c(c1=O)c1nc3ccccc3nc1n2/N=C/c1cc(OC)c(OC)c(OC)c1	–	–	–	–	–	5.8µM
CC1(C)OC(=O)C(=CNc2ccccc2)C(=O)O1	?	–	–	–	–	–
COc1ccc(C(=O)Nc2ccc(SC(F)F)cc2)cc1	3µM	?	0.79µM	?	2.2µM	?
SMILES	FLuc counter	SMN2 splice up	Rab9 prom act	ELG1 genotox	NPC1 promoter act	ELG1 repair inh
CCOC(CCn1c(SCC(=O)Nc2cc(C)on2)nc2ccccc2c1=O)OCC	–	–	–	–	–	21µM
CCOc1ccccc1NC(=O)COC(=O)CN1C(=O)NC(C)(C)C1=O	·	·	·	–	·	?
COc1ccc(NC(=O)CCN2C(=O)[C@@H]3[C@H](C2=O)[C@H]2C=C[C@@H]3C2)cc1	–	·	–	–	–	–
OCCNc1nc(Nc2ccc(Br)cc2)nc2ccccc12	17µM	–	–	–	–	?
COc1ccc(/C=C/C(=O)Oc2cccc(/C=N/NC(=O)Cc3ccc(Br)cc3)c2)cc1	?	·	3.16µM	?	3.55µM	?
Cc1ccc(S(=O)(=O)N2CCCN(C(=O)c3cc4ccccc4[nH]3)CC2)cc1	19µM	·	–	–	–	–
C=CCn1cccc(C(=O)Nc2ccc(OC)c(Cl)c2)c1=O	19µM	·	?	–	?	?
Cc1cccc(OCC2=NS(=O)(=O)c3ccccc3N2)c1	19µM	–	–	–	–	–
CCOc1c2ccc(C(=O)N[C@H](C)C3CCCCC3)cc2nn1CCOC	–	–	–	–	–	–
O=[N+]([O-])c1cccc(-c2cc(-c3cc(Br)ccc3O)[nH]n2)c1	–	·	–	–	–	16.4µM
COc1cccc(-c2nnc(NC(=O)c3ccco3)s2)c1	7.6µM	·	2.2µM	16µM	2.2µM	?
O=C1/C(=C/c2ccncc2)CCC/C1=C\c1ccncc1	–	–	–	–	–	?
Cc1cc(C)nc(N2CCCC(C(=O)Nc3nc4ccc(S(C)(=O)=O)cc4s3)C2)n1 (centres undefined)	–	–	–	–	–	16µM
CC(=O)CSc1ccc(-c2nc3cc(C)c(C)cc3[nH]2)cn1	–	·	–	–	–	–
CC(=O)c1sc(N/N=C\c2cccc(Br)c2)nc1C	10.7µM	?	–	–	–	?
COc1ccc(C)cc1NC(=O)N1CCC(CN2CCOCC2)CC1	–	·	·	·	·	·
Nc1c(C(=O)Nc2cccc(C(=O)O)c2)sc2nc3c(cc12)CCCC3	0.067µM	·	1.3µM	?	?	?
COc1ccc(/C=C/c2ccc3c(Br)ccc(O)c3n2)cc1	5.4µM	·	?	?	?	?
Cc1ccc(S(=O)(=O)CC(=O)Nc2sc3c(c2C#N)CCCC3)cc1	–	·	·	·	·	·
CCOC(=O)CSc1ncnc2c1nnn2-c1ccc(F)cc1	15µM	–	–	–	–	?
Cc1ccc(NC(=O)c2ccccc2-c2ccc(C(F)(F)F)cc2)cc1S(=O)(=O)N1CCOCC1	–	–	–	–	–	21µM
COc1ccc(NC(=O)/C(C#N)=C/c2ccc[nH]2)c(OC)c1	–	·	?	–	3.2µM	–
Cc1c(C)c2ccc(OCC(=O)c3ccccc3)cc2oc1=O	?	·	3.55µM	?	2.24µM	?
CC(=O)Nc1ccccc1	·	–	·	–	·	–
c1ccc2c(-c3c[nH]c4ccccc34)c3ccccc3nc2c1	–	–	–	–	–	?
SMILES	FLuc counter	SMN2 splice up	Rab9 prom act	ELG1 genotox	NPC1 promoter act	ELG1 repair inh
CC(=O)N1c2ccc(S(=O)(=O)NCc3ccc(Cl)cc3)cc2CC1C (centres undefined)	–	·	·	·	·	·
CSc1nc(N)nc(-c2cccs2)c1C#N	?	–	–	–	–	?
O=C(Nc1ccc(-c2cnco2)cc1)c1ccc(Cl)cc1	–	·	–	?	?	?
Cc1cccc(CNC(=O)CC2C(=O)NCCN2C2CCCC2)c1 (centres undefined)	–	·	–	–	–	–
Fc1ccc(Nc2nc(-c3cccnc3)cs2)cc1	3µM	13µM	?	?	–	?
Cc1ccccc1NC(=O)c1c(NC(=O)c2ccccc2)sc2c1CCC2	?	–	·	·	·	·
